Only some compounds are listed: those with a hit (about 19% of all), similar ones and a draw of the others.
KB-V1 MDR tox: qHTS assay for MDR1-selective chemotherapeutics: Primary screen using the drug-selected MDR subline cells KB-V1. hit rate 3.4% among 400,000. KB-V1 MDR cells viability, CellTiter-Glo, 72 h. Potency, µM (highest dose often 46.1 µM), actives largely listed as cytotoxic; further: nearly all actives have a fitted effect of over 60% in size
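Cells of the MDR subline KB-V1 are plated, dosed with compound at multiple concentrations, and incubated 72 h at 37 degrees C; CellTiter-Glo is then added and luminescence read after 10 min.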
TDP1 cell CPT: qHTS for Inhibitors of human tyrosyl-DNA phosphodiesterase 1 (TDP1): qHTS in cells in presence of CPT; chicken DT40 Tdp1-/-;hTDP1 cells + 20 nM CPT, ATP luminescence, 48 h; Potency, µM (top dose mostly 46.2 µM), without a hit: at the top dose activity change, negative = growth inhibition, hits mostly inhibitors; hit rate 12% among 420,000; further: nearly all actives have a fitted effect of over 55% in size
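Chicken DT40 Tdp1-/- cells complemented with human TDP1, 400 cells/well, exposed to compounds plus 20 nM camptothecin for at least 48 h at 37 C; viability read as ATP content by CellTiter-Glo luminescence.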
HT1080 IDH1KD tx: qHTS for induction of synthetic lethality in tumor cells producing 2HG: qHTS for the HT-1080-IDH1KD cell line; hit rate 2% among 360,000; AID 686971, 2013; HT-1080 IDH1 knockdown viability, ATP luminescence, 48 h; Potency, µM (top dose mostly 46.1 µM), for inactives: at the highest dose activity, negative = toxicity, usual class: cytotoxic;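 further: 0% = DMSO wells and -100% = cell-free medium wells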
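Assay cells: HT-1080 with IDH1 knockdown, 750 per well, RPMI/5% FBS. Exposure: 48 h at 37 °C following 2 h pre-incubation. Read: CellTiter-Glo luminescence; fitted concentration-response, curve class assigned.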
KB-3-1 tox: qHTS assay for MDR1-selective chemotherapeutics: Primary screen using the parental adenocarcinoma cell KB-3-1; KB-3-1 viability, CellTiter-Glo ATP luminescence, 72 h; Potency, µM (doses to about 46.1 µM), usual class: cytotoxic; hit rate 1.4% among 400,000; further: nearly all actives have a fitted effect of over 60% in size
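Parental KB-3-1 viability, qHTS format: 72 h compound exposure, 37 °C; CellTiter-Glo; media-only wells and DMSO plates as controls; concentration-effect fits on corrected data.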
TDP1 cell noCPT: qHTS for Inhibitors of human tyrosyl-DNA phosphodiesterase 1 (TDP1): qHTS in cells in absence of CPT. hit rate 15% among 420,000. DT40 Tdp1-/- hTDP1 cells, no CPT, ATP luminescence, 48 h. Potency, µM (series often up to 46.2 µM), inactives show top-dose activity change, negative = growth inhibition, usual class: inhibitors; further: nearly all actives have a fitted effect of over 55% in size
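Growth kinetics read by CellTiter-Glo luminescence after ≥48 hr at 37 °C. Cells: DT40 Tdp1-/- stably carrying human TDP1, 400 per well, compound exposure in the absence of CPT (DMSO vehicle).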
HT1080NT lethal: qHTS for induction of synthetic lethality in tumor cells producing 2HG: qHTS for the HT-1080-NT fibrosarcoma cell line; Potency, µM (titrated, usually from 46.1 µM), without a hit: top-dose activity, negative = less viability, usual class: cytotoxic; hit rate 1.6% among 360,000; AID 686970, 2013; HT-1080-NT fibrosarcoma viability, CellTiter-Glo ATP luminescence, 48 h;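 further: NT is the 2HG producing partner of a matched IDH1 knockdown line; 0% = DMSO-treated cells and -100% = media-only wells without cells; nearly all actives have a fitted effect of over 55% in size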
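A 48-hour cytotoxicity screen used HT-1080-NT cells plated 2 hours before compound delivery. ATP-based CellTiter-Glo luminescence measured viability, normalized to DMSO and no-cell controls.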
An asterisk follows results filed as active; i = inactive; ? = inconclusive; / = no result shown; ! = a repeat was not active. The call rests on the fitted dose curve; in most records, active means well fitted curve in the direction sought with a large enough effect; inconclusive means small, poorly fitted or top-dose-only effect, or another doubt; inactive means no such curve, though single readings can be large; an effect the other way counts as inactive or inconclusive. Unless noted, on the % scale 0 is the no-effect control and ±100 the full control effect; potency means the concentration at half of the fitted maximal effect.

SMILES	KB-V1 MDR tox	TDP1 cell CPT	HT1080 IDH1KD tx	KB-3-1 tox	TDP1 cell noCPT	HT1080NT lethal
CC(=O)C1=C(O)C(=O)N(c2cc(C(C)(C)C)on2)C1c1ccc(C(C)C)cc1 (stereo not drawn)	i	?	-14.4%	i	25.9µM*	-7.7%
Cc1ccc(C(=O)CC(=O)c2cc(Cl)ccc2O)cc1	i	6.51µM*	?	i	4.61µM*	?
CCCOC(=O)c1cccc(NC(=O)COc2ccc([N+](=O)[O-])cc2)c1	?	18.4µM*	?	i	23.1µM*	-11.3%
COc1cc(C2CC(=O)Nc3n[nH]c(-c4ccccc4)c32)cc(OC)c1OC (stereo not drawn)	i	8.2µM*	?	20.6µM*	14.6µM*	?
COC(=O)C1CCN(S(=O)(=O)CCNC(=O)c2ccc3c(c2)OCO3)CC1	i	9.9%	21.7%	i	-0.9%	17.0%
CCOc1ccc(/C=C/C(O)=C2/C(=O)NC3(C)CC2c2ccccc2O3)cc1OC (stereo not drawn)	?	5.17µM*	?	?	3.66µM*	-24.0%
CCCCCCCCCCCCCCCCCC(=O)OCC(O)CO (stereo not drawn)	/	-24.7%	/	/	-12.0%	/
Cc1ccccc1NS(=O)(=O)c1nnc(NC(=O)CC(C)C)s1	i	4.6%	4.8%	i	-0.3%	-3.1%
Cc1cc(C)cc(N=c2c([N+](=O)[O-])nn(-c3cccc(Cl)c3)n2O)c1	i	11.2µM*	?	i	?	-7.8%
NC(=O)SCC(=O)Nc1cccc(Cl)c1	i	?	8.4%	i	?	7.2%
O=C1c2cccc3c(N4CCCCC4)ccc(c23)C(=O)N1c1ccccc1O	i	13µM*	-7.5%	i	20.6µM*	-9.8%
CCOc1c(Br)cc(/C=C2\N=C(C)OC2=O)cc1Br	i	20.6µM*	16.1%	i	?	9.4%
CC1CCCCN1C(=O)C1CCN(c2nc(-c3ccccc3)nc3c2CCC3)CC1 (stereo not drawn)	i	20.6µM*	10.6%	20.6µM*	14.6µM*	-1.1%
COc1ccc(S(=O)(=O)Nc2ccc(-c3ccc4nnc(C)n4n3)cc2)c(OC)c1	i	?	-26.4%	?	?	?
Cc1ccc2c(c1)C(=O)OC(C(=O)Nc1ncc(Cc3ccccc3Cl)s1)C2 (stereo not drawn)	i	/	/	i	/	/
Cn1c(N)c(C(=O)CSc2nnc(-c3ccccc3F)n2N)c(=O)n(C)c1=O	i	0.7%	5.2%	i	14.3%	-0.3%
Cn1c(=N)n(CC(=O)c2ccc(F)cc2)c2ccccc21	i	16.4µM*	-17.4%	i	13µM*	-15.6%
Cc1cccc(N(CC(=O)NCCSCc2ccccc2)S(=O)(=O)c2ccccc2)c1C	i	23.1µM*	/	i	?	/
CCCOc1c(OC)cccc1C1CC(=O)Nc2cc3c(cc21)OCCO3 (stereo not drawn)	?	?	?	?	13µM*	?
CCOC(=O)C1CCCN(C(=O)c2ccc(C(=O)c3ccccc3)cc2)C1 (stereo not drawn)	i	-20.2%	0.2%	i	?	-6.5%
COC(=O)[C@H](Cc1ccccc1)NC(=O)/C=C/[C@H]1O[C@@H](n2cc(C)c(=O)[nH]c2=O)C[C@@H]1O	i	-0.2%	27.6%	i	-3.5%	17.0%
Cc1ccc(NC(=O)c2c(Nc3ccccc3C)sc(C(=O)c3ccccc3)c2N)cc1	i	?	/	?	5.8µM*	/
Cc1ccc(CNC(=O)CCCn2c(=O)[nH]c3ccc(Br)cc3c2=O)cc1	i	-30.0%	/	i	-23.6%	/
Cn1cc(CN2CCC(C(=O)N3CCCCC3)CC2)c(-c2ccccc2F)n1	i	12.5%	-10.3%	i	-0.7%	-4.0%
COC(=O)[C@@H](Cc1ccccc1)NC(=O)/C=C/[C@H]1O[C@@H](n2cnc3c(NC(=O)c4ccccc4)ncnc32)[C@H](O)[C@@H]1O	i	4.5%	14.7%	i	-5.9%	23.7%
SMILES	KB-V1 MDR tox	TDP1 cell CPT	HT1080 IDH1KD tx	KB-3-1 tox	TDP1 cell noCPT	HT1080NT lethal
Cc1cccc(-c2n[nH]nc2C2=CC(=O)CC(C)(C)C2)c1	?	-9.5%	-2.3%	?	?	2.1%
Cc1cc(C)nc(NS(=O)(=O)c2ccc(NC(=O)c3ccc(S(=O)(=O)N4CC(C)OC(C)C4)cc3)cc2)n1 (stereo not drawn)	i	-6.2%	12.4%	i	-26.1%	11.5%
c1cc(-c2cc3cc4c(cc3cn2)OCO4)cs1	i	14.6µM*	1.3%	i	?	5.4%
CN(C(=O)CSc1nc(N)c2c3c(sc2n1)CSC(C)(C)C3)c1ccccc1	i	16.4µM*	-26.9%	i	16.4µM*	-26.3%
O=S(Cc1ccc(Br)cc1)Cc1nnc(SCc2ccc(Br)cc2)n1-c1ccccc1 (stereo not drawn)	2.91µM*	11.6µM*	?	16.4µM*	10.3µM*	-5.2%
Fc1ccccc1-c1nnc2n1N=C(c1ccc(OC(F)F)c(OCC3CC3)c1)CS2	i	/	/	i	/	/
CC1SC(c2ccc(F)cc2)N(CCc2ccccc2)C1=O (stereo not drawn)	i	0.5%	11.2%	i	23.1µM*	-1.7%
Cc1ccc(-n2nc(C)c(C(=O)N3CCN(C(=O)c4ccco4)CC3)c2-n2cccc2)cc1	i	?	12.4%	i	-19.5%	1.8%
COc1ccc(-c2nnc(NC(=O)C3CCCN3S(=O)(=O)c3cccs3)o2)cc1 (stereo not drawn)	?	?	3.7%	i	-26.6%	6.8%
CCCCn1c(C(C)NC(=O)CC)nc2ccccc21 (stereo not drawn)	i	23.1µM*	4.7%	i	11.6µM*	5.5%
COc1cc(OC)cc(C(=O)N[C@H](C(=O)Nc2nnc(C3CC3)s2)C(C)C)c1	i	-9.7%	0.4%	i	3.8%	2.0%
CC(C)(C)C1CCC(OC(=O)CN2CCOCC2)CC1 (stereo not drawn)	i	-10.7%	0.3%	i	-4.8%	1.8%
Cc1ccc(NC(=O)CN2c3cccc4cccc(c34)S2(=O)=O)cc1	23.1µM*	23.1µM*	-7.6%	i	?	-8.3%
CCC(C)Sc1cccc(-c2nc3cc(C)ccn3c2NC2CCCCC2)c1 (stereo not drawn)	16.4µM*!	16.4µM*	18.4µM*	?	14.6µM*	11.6µM*

Bioassay records as filed in PubChem BioAssay.
